The list is not random: actives were taken first. Their share in the collection is about 1.1%.
A1 inh = inhibitors of the anti-apoptotic protein A1, read as caspase activation | AID 2462 | 0.066% of 330,000 active | MEF A1-2A-BIM cells, Caspase-Glo 3/7 luminescence, 3 h; percent of clofoctol response, vehicle zero | caspase activation, % (no concentration beside the values);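 active = over half of replicate activation scores above 10%, or exactly half above 10 with the replicate mean above 10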
HTR5A ag = activates human HTR5A in OPRM1-OPRD1 agonist counter-screen | P47898 | HTR5A agonist assay, luminescence, cell-based | activation, % at 9.3 µM | 0.61% of 340,000 active | AID 504692; in the data active = activation mostly above about 9.5%, no sharp cut-off; inactive = mostly below about 7.6%;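 note: 0% = cells with vehicle only and 100% = reference agonist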
Target sequence (P47898 whole entry, looked up): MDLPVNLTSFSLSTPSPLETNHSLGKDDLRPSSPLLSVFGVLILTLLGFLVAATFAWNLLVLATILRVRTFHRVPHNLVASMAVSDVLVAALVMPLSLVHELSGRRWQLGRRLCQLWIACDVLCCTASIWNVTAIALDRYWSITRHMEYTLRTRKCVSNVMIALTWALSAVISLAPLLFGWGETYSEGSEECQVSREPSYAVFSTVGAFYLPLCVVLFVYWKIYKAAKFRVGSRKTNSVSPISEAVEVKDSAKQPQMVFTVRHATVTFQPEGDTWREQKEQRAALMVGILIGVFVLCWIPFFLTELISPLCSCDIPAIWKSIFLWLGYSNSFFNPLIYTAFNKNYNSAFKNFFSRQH
MOR-DOR inv ag = mu-delta opioid heterodimer inverse agonism; 0.21% of 340,000 active; P35372+P41143; inhibition, % at 9.3 µM; cell-based MOR-DOR heterodimer luminescence; in the data active = inhibition above about 22%, passing the limit was not always enough;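 note: 0% = cells with DMSO and 100% = wells without cells with DMSO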
HTR5A inv ctr = inverse agonist of human HTR5A in OPRM1-OPRD1 counter-screen; P47898; HTR5A cell line, luminescence, inverse agonism; inhibition, % at 9.3 µM; 0.083% of 340,000 active; AID 504634; in the data active = inhibition mostly above about 23%, no sharp cut-off; inactive = mostly below about 18%;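 note: 0% = cells with DMSO and 100% = no-cell wells with DMSO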
MOR-DOR ag-1 = OPRM1-OPRD1 heterodimerization agonism; P35372+P41143; cells, luminescence; activation, % at 9.3 µM; 0.3% of 340,000 active;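 note: 0% = vehicle-treated cells and 100% = reference agonist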
MOR-DOR ag-2 = promotes OPRM1-OPRD1 heterodimerization in HTR5A counter-screen | shares compounds with HTR5A ag | U2OS counter-screen cells, complementation luminescence, 3 h | activation, % at 9.3 µM | 13% of 800 active | AID 504913
HTR5A ag confirm = HTR5A (human) agonism, confirmation; activation, % at 9.3 µM; HTR5A agonist cell assay, luminescence; 17% of 800 active; shares compounds with HTR5A ag; AID 504915; in the data active = activation above about 17%;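 note: 0% = cells with vehicle only and 100% = full reference agonist response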
* = called active by the depositor. Cut-off read from the data, not from the text of the source, unless noted: active = activation above about 18%; inactive = the rest.

`COc1ccc(/C=C2\C(=O)NC(=O)c3ccccc32)cc1OC` gave HTR5A ag 4, MOR-DOR inv ag 1, HTR5A inv ctr -15 and MOR-DOR ag-1 0.
Screening CCCCNC(=O)NNC(=O)c1cc(C)on1 returned A1 inh -2, HTR5A ag -1, MOR-DOR inv ag 18, HTR5A inv ctr -15 and MOR-DOR ag-1 -4.
Screening COc1ccc(S(=O)(=O)NC2CCCCC2)c(C)c1C returned A1 inh 0, HTR5A ag -2, MOR-DOR inv ag 1, HTR5A inv ctr -4 and MOR-DOR ag-1 0.
`C=C(C)C(=O)N1CC2(CC(c3cccc(NC(=O)/C(C)=C\C)c3)=NO2)C[C@H]1C(N)=O` (some centres undefined) gave A1 inh 2, HTR5A ag 3, MOR-DOR inv ag 8, HTR5A inv ctr -8 and MOR-DOR ag-1 -2.
Screening CCOC(=O)N1CCN(C(=O)CCn2c(=S)[nH]c3ccccc3c2=O)CC1 returned A1 inh 2, HTR5A ag -3, MOR-DOR inv ag 14, HTR5A inv ctr 1 and MOR-DOR ag-1 -3.
Screening Cc1ccc(C(=O)NCCc2nnc3ccc(SCC(=O)Nc4ccccc4F)nn23)cc1 returned A1 inh 0, HTR5A ag 1, MOR-DOR inv ag 0, HTR5A inv ctr 15 and MOR-DOR ag-1 0.
Screening CCOc1ccc(NC(=O)Cc2ccccc2)cc1 returned A1 inh -6, HTR5A ag 2, MOR-DOR inv ag 16, HTR5A inv ctr -5 and MOR-DOR ag-1 -3.
Cc1ccc2cccc(OCC(=O)N(C)CC(=O)Nc3ccc(F)cc3)c2n1 was read as A1 inh 0, HTR5A ag 16*, MOR-DOR inv ag 19, HTR5A inv ctr -41, MOR-DOR ag-1 -5, MOR-DOR ag-2 1 and HTR5A ag confirm 2.
Screening CCCCCCCCCCCCCCCC[n+]1ccc(/C=N/O)cc1 returned A1 inh 1, HTR5A ag 26*, MOR-DOR inv ag -24, HTR5A inv ctr -40, MOR-DOR ag-1 5, MOR-DOR ag-2 16 and HTR5A ag confirm 9.
Screening COC(=O)c1ccc(CSc2nnc(NC(=O)C3CCCO3)s2)cc1 (centres undefined) returned A1 inh 1, HTR5A ag 2, MOR-DOR inv ag 11, HTR5A inv ctr -4 and MOR-DOR ag-1 -2.
CCN(CC)c1ccc(C(=O)NNC(=O)CCNC(=O)c2ccccc2)cc1 was read as A1 inh 0, HTR5A ag -6, MOR-DOR inv ag 4, HTR5A inv ctr 15 and MOR-DOR ag-1 -1.
For O=C(Nc1ccc(F)c(F)c1)C1CCN(S(=O)(=O)c2cccc3nonc23)CC1 the results were A1 inh 1, HTR5A ag 17*, MOR-DOR inv ag -35, HTR5A inv ctr -12, MOR-DOR ag-1 6, MOR-DOR ag-2 0 and HTR5A ag confirm 0.
`CCOc1ccc(-c2nnc(NC(=O)Cc3ccc(OC)cc3)o2)cc1` gave A1 inh 0, HTR5A ag -1, MOR-DOR inv ag 10, HTR5A inv ctr 4 and MOR-DOR ag-1 -2.
NC(=O)c1nsc(C(=O)N(c2ccc(F)cc2)C(C(=O)NC2CCCC2)c2ccncc2)c1N (centres undefined) was read as A1 inh 0, HTR5A ag 2, MOR-DOR inv ag 13, HTR5A inv ctr -7 and MOR-DOR ag-1 -2.
`C/C=C/C=[N+](\[O-])C(C)/C(=N/O)c1ccc(F)cc1` (centres undefined) gave A1 inh 0, HTR5A ag 17*, MOR-DOR inv ag 8, HTR5A inv ctr -40, MOR-DOR ag-1 -2, MOR-DOR ag-2 1 and HTR5A ag confirm -1.
`CCOC(=O)c1c(NC(=O)CN(CC)CC)sc2c1CCC2` gave A1 inh -1, HTR5A ag 3, MOR-DOR inv ag -32, HTR5A inv ctr -8 and MOR-DOR ag-1 6.
For COc1cccc(-c2sc3ccccc3c2-c2ccc(OCCN3CCCCC3)cc2)c1 the results were A1 inh 0, HTR5A ag 17*, MOR-DOR inv ag -37, HTR5A inv ctr -75, MOR-DOR ag-1 7, MOR-DOR ag-2 10 and HTR5A ag confirm 6.
Screening COc1cc(/C=N/Nc2nc(C)nc3c2cnn3-c2ccccc2)ccc1O returned HTR5A ag 16*, MOR-DOR inv ag -24, HTR5A inv ctr -7, MOR-DOR ag-1 5, MOR-DOR ag-2 2 and HTR5A ag confirm 3.
For COC(=O)c1cc(S(=O)(=O)N2CCOCC2)c(Cl)cc1N1CCOCC1 the results were A1 inh 1, HTR5A ag 2, MOR-DOR inv ag 15, HTR5A inv ctr -6 and MOR-DOR ag-1 -3.
CN(C)c1ccc(CNC(=O)CN(C)S(=O)(=O)c2ccc3c(c2)c(=O)n(C)c(=O)n3C)cc1 was read as A1 inh 0, HTR5A ag 4, MOR-DOR inv ag 0, HTR5A inv ctr 5 and MOR-DOR ag-1 0.
For CCOC(=O)c1ccccc1NS(=O)(=O)c1cnn(CC)c1C the results were A1 inh 1, HTR5A ag -1, MOR-DOR inv ag 11, HTR5A inv ctr 4 and MOR-DOR ag-1 -2.
For CCCCCc1ccc(C(=O)CCCC)c(=S)[nH]1 the results were A1 inh -1, HTR5A ag 29*, MOR-DOR inv ag 7, HTR5A inv ctr -130, MOR-DOR ag-1 -2, MOR-DOR ag-2 6 and HTR5A ag confirm 13.
Screening O=C1/C(=C/c2cccnc2)SC(=S)N1Nc1ccccc1 returned A1 inh 0.
Cc1nn(-c2ccccc2)c(Cl)c1C(=O)NCCN(C)C was read as A1 inh 0, HTR5A ag 15*, MOR-DOR inv ag -4, HTR5A inv ctr -6, MOR-DOR ag-1 1, MOR-DOR ag-2 0 and HTR5A ag confirm 1.
CCc1ccc(NC(=O)Cn2nc(C(F)(F)F)c3c2CCC3)cc1 was read as A1 inh 0, HTR5A ag 20*, MOR-DOR inv ag -67, HTR5A inv ctr -31, MOR-DOR ag-1 11, MOR-DOR ag-2 8 and HTR5A ag confirm 7.
Screening CCOc1ccc(C(=O)Nc2ccc(NC(=O)c3ccco3)c(Cl)c2)cc1Br returned A1 inh -1, HTR5A ag 19*, MOR-DOR inv ag -84, HTR5A inv ctr -83, MOR-DOR ag-1 16, MOR-DOR ag-2 40* and HTR5A ag confirm 4.
CCc1ccc(CCC(=O)Nc2ncc(Cc3ccccc3Cl)s2)o1 was read as A1 inh 2, HTR5A ag 17*, MOR-DOR inv ag -18, HTR5A inv ctr -59, MOR-DOR ag-1 3, MOR-DOR ag-2 22* and HTR5A ag confirm 12.

Screens: PubChem BioAssay, several laboratories
